From PubChem BioAssay AID1210 (NMMLSC, 2008)

The compounds below were run against Estrogen receptor beta (Homo sapiens) (UniProt Q92731) (assay: ERbeta ligand binders by competition, primary screen, cell-based, Cos7 ERbeta-GFP, flow cytometry (AID 1210;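 further: 0% = DMSO vehicle wells and 100% = complete loss of labeled estradiol signal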)). Details: fluorescent estrogen binding, at 10 µM, active compounds read high;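 active means blocks over 70% of labeled estradiol binding at 10 µM, or over a set limit at 100 nM; inactive means the rest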.
Estrogen receptor beta (Homo sapiens), sequence (Q92731 whole entry, looked up): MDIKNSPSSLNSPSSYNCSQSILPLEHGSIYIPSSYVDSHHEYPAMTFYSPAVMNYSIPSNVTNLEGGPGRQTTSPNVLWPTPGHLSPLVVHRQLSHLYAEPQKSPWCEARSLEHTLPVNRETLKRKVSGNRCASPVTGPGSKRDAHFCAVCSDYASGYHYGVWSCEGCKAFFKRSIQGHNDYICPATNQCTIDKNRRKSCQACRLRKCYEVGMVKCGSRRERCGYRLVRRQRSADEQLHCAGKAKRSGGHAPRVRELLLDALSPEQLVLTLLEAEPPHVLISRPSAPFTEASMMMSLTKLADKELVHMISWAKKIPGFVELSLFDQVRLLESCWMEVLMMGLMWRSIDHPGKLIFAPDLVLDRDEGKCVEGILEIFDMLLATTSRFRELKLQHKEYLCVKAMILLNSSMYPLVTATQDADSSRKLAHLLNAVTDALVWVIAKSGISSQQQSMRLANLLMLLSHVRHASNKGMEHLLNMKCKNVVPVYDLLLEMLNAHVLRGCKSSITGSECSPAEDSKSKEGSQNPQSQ

inhibition, inactive:
CC(=O)Nc1ccc2[nH]c(C)cc(=O)c2c1 64%
O=C(Cc1ccc(S(=O)(=O)N2CCOCC2)s1)Nc1nc2c(s1)CCCC2 18%
CCOC(=O)c1ccc2c(c1)C1C=CCC1C(C(=O)O)N2 (stereo not drawn) 36%
COc1cc(C2C3C(C)N(C)C(=O)N(C)C3N(C)C(=O)N2C)ccc1O (stereo not drawn) 12%
COc1ccc(N2C(=O)c3ccccc3NC2c2ccc(OC)c(CSc3ccccn3)c2)cc1 (stereo not drawn) 36%
CCOc1cc2c(c([N+](=O)[O-])c1)NC(c1ccc(Br)cc1)C1CC=CC21 (stereo not drawn) 7%
O=C(N/N=C/c1cccc(Oc2ccc([N+](=O)[O-])cc2[N+](=O)[O-])c1)c1cncc(Br)c1 46%
Cc1oc2ccc(OCC#N)cc2c1C(=O)OC(C)C 14%
COc1cc(C2CC(=O)Nc3c2ccc2ccccc32)cc(Cl)c1O (stereo not drawn) 19%
COc1cc2c(cc1OC)CC(C)(C)N(Cc1ccco1)C2 15%
Cc1ccc(-n2cc3c(c(C#N)c2=N)CC(C)(C)CC3=O)cc1 22%
CCOc1ccc(N=C2NC(=O)S/C2=C\c2ccc(OC)cc2)cc1 47%
COc1ccc(C2Nc3ccccc3C(=O)N2c2ccc(C)cc2)cc1COc1ccccn1 (stereo not drawn) 44%
COc1ccc(C2Nc3ccccc3C(=O)N2c2ccccc2)cc1CSc1ccccn1 (stereo not drawn) 60%
NC(=O)c1ccsc1NC(=O)COC(=O)Cc1ccsc1 44%
Cc1ccc(-c2nnc(-c3ccc(NC(=O)c4ccco4)cc3)o2)cc1 54%
CCOc1cc2c(c([N+](=O)[O-])c1)NC(c1ccc(Cl)cc1)C1CC=CC21 (stereo not drawn) 16%
COc1cc([N+](=O)[O-])cc2c1NC(c1ccc(Br)cc1)C1CC=CC21 (stereo not drawn) 17%
Cc1ccc2c(c1)[C@H]1OCC[C@H]1[C@@H](c1ccncc1)N2 24%
CCc1cc2c3c(c(=O)oc2cc1OCC(=O)O)CCCC3 20%
Cc1cc(C(C)CO)cc(C(C)(C)C)c1O (stereo not drawn) 19%
COc1ccc(C2(CNCC(N)=O)CCCC2)cc1OC 7%
Nc1nc(-c2ccc3c(c2)NC(=O)CO3)cs1 70%
Cc1sc2ncnc(NCc3ccco3)c2c1C 39%
Nc1ccc2nc(-c3cc(Cl)c(N)c(Cl)c3)[nH]c2c1 10%
O=C(NCc1ccco1)c1cc2cc3ccc(Cl)cc3nc2o1 14%
CCOc1ccc(NS(=O)(=O)c2ccc3c(c2)[C@H]2C=CC[C@H]2[C@@H](c2cccc([N+](=O)[O-])c2)N3)cc1 0%
CC(Nc1ccc(N2CCNCC2)cc1[N+](=O)[O-])C12CC3CC(CC(C3)C1)C2 (stereo not drawn) 15%
CC(C)CN(Cc1c(O)ccc2c3c(c(=O)oc12)CCC3)CC(C)C 17%
O=C(C1c2ccccc2C(=O)N2CCc3ccccc3C12)N1CCN(Cc2ccccc2)CC1 (stereo not drawn) 29%
CN(C)NC(=S)Nc1ccc2nc(-c3ccccn3)c(-c3ccccn3)nc2c1 25%
CC(=O)OC1CC(C)(C)N(OC(=O)c2ccc(N)cc2)C(C)(C)C1 30%
CC1CCC2(C)c3[nH]c4ccccc4c3CCN2C1=O (stereo not drawn) 7%
CCCC1Nc2ccc(C(=O)O)cc2C2C=CCC12 (stereo not drawn) 44%
CCc1cc2c3c(c(=O)oc2cc1OC)CCCC3 18%
COc1ccc2[nH]c3c(c2c1)CCNC3C1CC=C(C)CC1 (stereo not drawn) 22%
COc1ccc(C(N)CCc2ccc(C)o2)cc1 (stereo not drawn) 38%
CCOc1ccc(NS(=O)(=O)c2ccc3c(c2)[C@H]2C=CC[C@H]2[C@@H](c2ccc([N+](=O)[O-])cc2)N3)cc1 1%
